The results in this text go back to the antibiotic and cytotoxicity screens of Wong et al. (2023).

Among all 39,000 compounds or so, about 1,500 (3.8%) were called active. The sample as a whole holds a higher share of actives than the screen did.

The assay has as its system HSkMC (human skeletal muscle cells). As to the kind of experiment: cytotoxicity call (relative viability < 0.9). As to conditions: 10 µM.
Turning to `Cc1noc(C)c1S(=O)(=O)N(C)C[C@@H]1OCCCC[C@@H](C)Oc2ccc(NS(C)(=O)=O)cc2C(=O)N([C@@H](C)CO)C[C@@H]1C`, the cytotoxicity call was “inactive”.

On to `COc1ccc(NC(=O)N(C)C[C@@H]2Oc3c(NS(C)(=O)=O)cccc3C(=O)N([C@@H](C)CO)C[C@@H]2C)cc1`, for which the cytotoxicity call is “inactive”.

For `COc1ccc2c(c1)n(CCN)c(=O)n2C(=O)[C@@H]1C[C@H](C)CC[C@H]1C(C)C`, the cytotoxicity call was “active”.

Consider `CN1C(=O)c2cc(NC(=O)c3cccs3)ccc2OC[C@H]2O[C@@H](CC(=O)NCC(F)(F)F)CC[C@H]21`, for which the cytotoxicity call was “inactive”.

For `CO[C@@]1(NC(=O)[C@@H](C(=O)O)c2ccc(O)cc2)C(=O)N2C(C(=O)O)=C(CSc3nnnn3C)CO[C@@H]21`, the cytotoxicity call was “inactive”.

Turning to `CCCCn1c(SCC(N)=O)nc2c1c(=O)n(C)c(=O)n2C`, the cytotoxicity call is “inactive”.

For `Cc1ccc(S(=O)(=O)N(C)C[C@@H]2Oc3c(NS(=O)(=O)c4ccccc4)cccc3C(=O)N([C@@H](C)CO)C[C@H]2C)cc1`, the cytotoxicity call is “inactive”.

Take `CC(=O)OCC(=O)C12OC3(CCCC3)OC1CC1C3CCC4=CC(=O)C=CC4(C)C3(F)C(O)CC12C` (stereo not drawn): the cytotoxicity call is “inactive”.

Take `C[C@@H]1CN([C@@H](C)CO)C(=O)c2cc(NC(=O)Nc3ccc(C(F)(F)F)cc3)ccc2O[C@@H](C)CCCCO[C@@H]1CN(C)Cc1ccccc1`: the cytotoxicity call was “inactive”.

With `COc1ccc(S(=O)(=O)N(C)C[C@@H]2OCCCC[C@H](C)Oc3ccc(NS(=O)(=O)c4ccc(Cl)cc4)cc3C(=O)N([C@H](C)CO)C[C@@H]2C)cc1`, the cytotoxicity call is “inactive”.

For the compound `Cc1ccc(S(=O)(=O)Nc2cccc3c2O[C@@H](CN(C)S(C)(=O)=O)[C@@H](C)CN([C@H](C)CO)C3=O)cc1`, the cytotoxicity call was “inactive”.

`C[C@H](CO)N1C[C@H](C)[C@@H](CN(C)C(=O)Nc2cccc3ccccc23)Oc2c(NC(=O)Nc3ccccc3)cccc2C1=O`: the cytotoxicity call was “inactive”.

In the case of `CN1C(=O)c2cc(NC(=O)Cc3cccs3)ccc2OC[C@@H]2O[C@H](CC(=O)NCCCN3CCOCC3)CC[C@H]21`, the cytotoxicity call is “inactive”.

Consider `Cc1noc(C)c1S(=O)(=O)Nc1ccc2c(c1)C(=O)N([C@@H](C)CO)C[C@@H](C)[C@H](CN(C)C(=O)NC(C)C)O2`, for which the cytotoxicity call was “inactive”.

`CC(C)NC(=O)N(C)C[C@@H]1OCCCC[C@@H](C)Oc2ccc(NC(=O)C3CCCCC3)cc2C(=O)N([C@@H](C)CO)C[C@@H]1C`: the cytotoxicity call is “inactive”.

On to `CC=Cc1ccc2n(c1=O)C[C@H]1[C@H](CO)[C@@H](C(=O)NC3CCC3)[C@@H]2N1S(=O)(=O)c1cn(C)cn1`, for which the cytotoxicity call is “inactive”.

As to `COc1ccc(CN(C)C[C@H]2Oc3ccc(NC(=O)Nc4ccc(C(F)(F)F)cc4)cc3C(=O)N([C@@H](C)CO)C[C@H]2C)cc1`, the cytotoxicity call is “active”.

In the case of `C[C@H](CO)N1C[C@H](C)[C@H](CN(C)Cc2ccc(Cl)c(Cl)c2)Oc2c(NC(=O)Nc3ccccc3)cccc2C1=O`, the cytotoxicity call was “inactive”.

As to `N[C@H](C(=O)O)[C@@H](OCc1ccccc1)C(=O)O`, the cytotoxicity call was “inactive”.

Consider `Cc1ccccc1S(=O)(=O)N(C)C[C@@H]1Oc2ccc(NC(=O)Nc3ccc(Cl)c(Cl)c3)cc2CC(=O)N([C@@H](C)CO)C[C@@H]1C`, for which the cytotoxicity call was “active”.

Consider `C[C@@H]1CCCCO[C@H](CN(C)CC2CCCCC2)[C@H](C)CN([C@H](C)CO)C(=O)c2cc(NC(=O)c3ccccc3)ccc2O1`, for which the cytotoxicity call was “inactive”.

As for `C=CCC[C@H](Cc1ccc(F)cc1)C(=O)O[C@@H](CNC(=O)[C@@H](CC=C)CC(=O)N[C@H](CO)Cc1ccccc1)c1ccccc1`, the cytotoxicity call was “active”.

Consider `C[C@@H]1CN([C@H](C)CO)C(=O)c2cc(NS(=O)(=O)c3ccc(F)cc3)ccc2O[C@@H](C)CCCCO[C@H]1CN(C)Cc1ccc(C(F)(F)F)cc1`, for which the cytotoxicity call is “inactive”.

Take `Clc1ccc(C(c2ccc(Cl)cc2)[n+]2ccn(C[C@@H](OCc3ccc(Cl)cc3Cl)c3ccc(Cl)cc3Cl)c2)cc1`: the cytotoxicity call is “active”.

For the compound `O=C(C[C@H]1C=C[C@@H](NC(=O)Cc2ccccn2)[C@@H](CO)O1)NCCCN1CCOCC1`, the cytotoxicity call is “inactive”.

For the compound `COc1ccc(COCC23Oc4ccccc4[C@H]([C@H]2CO[Si](C)(C)C(C)(C)C)n2c(c4ccccc4c(-c4ccccc4)c2=O)N3C)cc1`, the cytotoxicity call is “active”.

For `O=C(C[C@H]1CC[C@@H]2[C@H](COC[C@H](O)CN2S(=O)(=O)c2ccccc2)O1)NCc1ccc(-c2ccccc2)cc1`, the cytotoxicity call was “inactive”.

Turning to `C[C@H](CO)N1C[C@H](C)[C@H](CN(C)Cc2ccc(Cl)c(Cl)c2)Oc2ccc(NC(=O)Cn3cnnn3)cc2C1=O`, the cytotoxicity call is “inactive”.

`CS(=O)(=O)CCNCc1ccc(-c2ccc3ncnc(Nc4ccc(OCc5cccc(F)c5)c(Cl)c4)c3c2)o1` [listing 1 of 2 here]: the cytotoxicity call was “active”.

With `CC(C)[Si]1(C(C)C)OCc2cc(-c3ccc(-c4ccc(Cl)c(Cl)c4)o3)nc(CCc3ccccc3)c21`, the cytotoxicity call was “inactive”.

As for `CCN1CCN(c2ccc(Nc3cc(N(C)C(=O)Nc4c(Cl)c(OC)cc(OC)c4Cl)ncn3)cc2)CC1`, the cytotoxicity call is “active”.

In the case of `COc1ccc2ccccc2c1-c1c(OC)ccc2ccccc12`, the cytotoxicity call was “inactive”.

With `Cc1ccc(NC(=O)c2ccc(CN3CCN(C)CC3)cc2)cc1Nc1nccc(-c2cccnc2)n1`, the cytotoxicity call was “inactive”.

In the case of `Cc1ccc(S(=O)(=O)Nc2ccc3c(c2)CC(=O)N([C@H](C)CO)C[C@H](C)[C@H](CN(C)Cc2ccc(Oc4ccccc4)cc2)O3)cc1`, the cytotoxicity call is “inactive”.

For the compound `Cc1ccc(S(=O)(=O)Nc2ccc3c(c2)C(=O)N([C@H](C)CO)C[C@@H](C)[C@@H](CN(C)Cc2ccc(C(F)(F)F)cc2)OCCCC[C@@H](C)O3)cc1`, the cytotoxicity call is “inactive”.

Consider `C[C@H](CO)N1C[C@H](C)[C@H](CN(C)CC2CCCCC2)OCCCC[C@H](C)Oc2ccc(NC(=O)Nc3ccc(F)cc3)cc2C1=O`, for which the cytotoxicity call was “active”.

As to `C[C@@H]1CN([C@H](C)CO)S(=O)(=O)c2ccc(C#C[C@@H](C)O)cc2O[C@H]1CN(C)C`, the cytotoxicity call is “inactive”.

On to `C[C@@H]1CN([C@H](C)CO)C(=O)c2cccc(NC(=O)Nc3cccc4ccccc34)c2O[C@H]1CN(C)C(=O)Nc1cccc2ccccc12`, for which the cytotoxicity call was “active”.

Take `C[C@@H]1CCCCO[C@@H](CN(C)C(=O)Nc2cccc3ccccc23)[C@H](C)CN([C@@H](C)CO)C(=O)c2cc(NC(=O)Nc3cccc4ccccc34)ccc2O1`: the cytotoxicity call was “active”.

Turning to `C[C@@H]1CN([C@H](C)CO)C(=O)c2cc(NC(=O)Nc3ccc(F)cc3)ccc2O[C@H]1CN(C)C(=O)Nc1ccc(C(F)(F)F)cc1`, the cytotoxicity call was “inactive”.

As to `C[C@@H]1CN([C@H](C)CO)C(=O)c2cc(NS(=O)(=O)c3ccc(Cl)cc3)ccc2O[C@@H](C)CCCCO[C@@H]1CN(C)C(=O)NC1CCCCC1`, the cytotoxicity call was “inactive”.

Take `C[C@H](CO)N1C[C@H](C)[C@H](CN(C)Cc2ccc(F)cc2)Oc2ncc(C#Cc3cccnc3)cc2C1=O`: the cytotoxicity call is “inactive”.

Turning to `C[C@@H]1CCCCO[C@H](CN(C)Cc2ccc(Cl)c(Cl)c2)[C@@H](C)CN([C@H](C)CO)C(=O)c2cc(NC(=O)NC3CCCCC3)ccc2O1`, the cytotoxicity call is “inactive”.

Take `C[C@H]1CCCCO[C@@H](CN(C)Cc2ccc3c(c2)OCO3)[C@@H](C)CN([C@@H](C)CO)C(=O)c2cc(NC(=O)Nc3ccc(C(F)(F)F)cc3)ccc2O1`: the cytotoxicity call is “active”.

Consider `COc1ccc(S(=O)(=O)N(C)C[C@H]2OCCCC[C@H](C)Oc3ccc(NC(=O)C4CCCCC4)cc3C(=O)N([C@H](C)CO)C[C@H]2C)cc1`, for which the cytotoxicity call was “inactive”.

With `COC(=O)C[C@H]1CC[C@@H]2[C@H](COC[C@H](O)CN2S(=O)(=O)c2ccc(F)cc2)O1`, the cytotoxicity call is “inactive”.

`C[C@H]1CN([C@@H](C)CO)C(=O)Cc2cc(NC(=O)CCCCCC(=O)Nc3ccccc3N)ccc2O[C@H]1CN(C)Cc1ccc(-c2ccccc2)cc1`: the cytotoxicity call was “inactive”.

With `C[C@@H]1CCCCO[C@H](CN(C)C(=O)c2ccccc2)[C@@H](C)CN([C@@H](C)CO)C(=O)c2cc(NC(=O)NC3CCCCC3)ccc2O1`, the cytotoxicity call is “inactive”.

For `CC(C)NC(=O)Nc1ccc2c(c1)C(=O)N([C@H](C)CO)C[C@@H](C)[C@@H](CN(C)S(=O)(=O)c1cn(C)cn1)O2`, the cytotoxicity call was “inactive”.

For `COCCN1CCC(N(Cc2ccc(-c3ccc(C(F)(F)F)cc3)cc2)C(=O)Cn2c(SCc3cccc(F)c3F)cc(=O)c3ccccc32)CC1`, the cytotoxicity call is “active”.

Turning to `CCCc1cc(=O)n2ncnc2[nH]1`, the cytotoxicity call is “inactive”.

With `O=C(C[C@H]1CC[C@@H]2[C@H](COC[C@H](O)CN2S(=O)(=O)c2ccc(Cl)cc2)O1)NCCN1CCCCC1`, the cytotoxicity call is “inactive”.

On to `O=C(C[C@@H]1C=C[C@@H](NC(=O)CN2CCOCC2)[C@@H](CO)O1)NCc1cccc(F)c1`, for which the cytotoxicity call was “inactive”.

`Nc1nc(Cl)nc2c1ncn2[C@H]1C[C@@H](O)[C@@H](CO)O1`: the cytotoxicity call was “inactive”.

Consider `C[C@@H]1CN([C@@H](C)CO)C(=O)c2cc(NS(=O)(=O)c3cccs3)ccc2O[C@@H](C)CCCCO[C@H]1CN(C)Cc1ccccc1`, for which the cytotoxicity call was “inactive”.

As for `COc1ccc(CN(C)C[C@@H]2Oc3ccc(NC(=O)C4CC4)cc3CC(=O)N([C@H](C)CO)C[C@@H]2C)cc1`, the cytotoxicity call is “inactive”.

For the compound `C[C@@H]1CN([C@H](C)CO)C(=O)c2cccc(NC(=O)c3nc4ccccc4s3)c2O[C@@H]1CN(C)Cc1ccc(C(F)(F)F)cc1`, the cytotoxicity call was “inactive”.

With `C[C@@H]1CN([C@@H](C)CO)C(=O)c2cccc(NS(=O)(=O)c3ccc(F)cc3)c2O[C@@H]1CN(C)C(=O)Nc1ccc(C(F)(F)F)cc1`, the cytotoxicity call is “inactive”.

On to `CCC(=O)Nc1ccc(Cl)cc1`, for which the cytotoxicity call is “inactive”.

`CS(=O)(=O)CCNCc1ccc(-c2ccc3ncnc(Nc4ccc(OCc5cccc(F)c5)c(Cl)c4)c3c2)o1` [listing 2 of 2 here]: the cytotoxicity call is “active”.

Take `O=C(C[C@H]1CC[C@@H](NC(=O)Cc2ccccn2)[C@@H](CO)O1)NCCCN1CCOCC1`: the cytotoxicity call is “inactive”.

For `Cc1noc(C)c1NC(=O)N(C)C[C@@H]1Oc2ccc(NC(=O)Cn3cnnn3)cc2CC(=O)N([C@@H](C)CO)C[C@@H]1C`, the cytotoxicity call was “inactive”.

As to `CN1C(=O)c2cc(NC(=O)c3cnccn3)ccc2OC[C@H]2O[C@@H](CC(=O)N[C@@H]3CCN(Cc4ccccc4)C3)CC[C@@H]21`, the cytotoxicity call is “inactive”.

Turning to `O=C(NC1CCN(CCCCC2(C(=O)NCC(F)(F)F)c3ccccc3-c3ccccc32)CC1)c1ccccc1-c1ccc(C(F)(F)F)cc1`, the cytotoxicity call was “active”.

Consider `COc1ccc(CN(C)C[C@H]2OCCCC[C@H](C)Oc3ccc(NC(=O)Nc4ccccc4)cc3C(=O)N([C@@H](C)CO)C[C@@H]2C)cc1`, for which the cytotoxicity call was “inactive”.

Turning to `CC(C)(C)c1cccc(N)c1`, the cytotoxicity call was “inactive”.
